# From PubChem BioAssay AID590 (National Center for Advancing Translational Sciences (NCATS), 2007)
# In all, about 59,000 compounds went through this assay and about 6,500 (11%) were called active. Roughly 15% stayed inconclusive and do not appear here. The sample holds actives, similar compounds and a random draw of the others, so the mix is not that of the screen. No stated cut-off is given here; in the data, active means max dye-equivalent concentration above about 10 nM; inconclusive means mostly about 1.1 nM to 9.6 nM; inactive means weaker than that.
# Experiment: qHTS Assay for Spectroscopic Profiling in A350 Spectral Region
# Details: Compound autofluorescence, 340/450 nm, Alexa 350 dye-equivalents; active compounds read high
row,Structure (SMILES),max dye-equivalent concentration
1,CS(=O)(=O)N(Cc1nc2sc3c(c2c(=O)[nH]1)CCCC3)C1CCCCC1,44 nM (active)
2,CC(=O)c1nc(N2C(=O)C3CC=C(C)CC3C2=O)sc1C (stereo unspecified),inactive
3,Cn1c(=O)n(C)c2cc(CNc3ccc(N4CCOCC4)c(C(=O)O)c3)ccc21,22 nM (active)
4,O=C(COC(=O)CCC(=O)c1cccs1)NCc1ccco1,inactive
5,CCOC(=O)c1cc(C)sc1NC(=O)C1CCC1,inactive
6,COc1ccc(S(=O)(=O)N2CCN(C(=O)c3cccs3)CC2)cc1OC,3700 nM (active)
7,C[C@]1(O)CC[C@H]2[C@H]3CC=C4N5CCN=C5CC[C@@]4(C)[C@H]3CC[C@@]21C,inactive
8,CCn1c(SCC(=O)Nc2nccs2)nnc1-c1ccncc1,inactive
9,CC(=O)N1CCC2(CC1)CCN(c1ccncc1)CC2,inactive
10,COc1ccccc1N1CCN(C(=O)c2ccc(S(=O)(=O)N3CCCCC3)cc2)CC1,inactive
11,C=CCN(c1ccc(C(N)=O)cc1)S(C)(=O)=O,inactive
12,O=C(Nc1cnccn1)c1cccnc1,inactive
13,Clc1ccc(C=Nc2ccc3c(c2)Cc2ccccc2-3)c(Cl)c1,inactive
14,COc1ccccc1Cn1c(=S)[nH]c2cc(C(=O)N3CCN(C)CC3)ccc2c1=O,inactive
15,O=C(CCCn1c(=O)oc2ccccc21)Nc1cccnc1,inactive
16,CCC(C)Sc1nc2c(c(=O)[nH]c(=O)n2C)n1CC(O)COc1cccc2ccccc12 (stereo unspecified),inactive
17,NS(=O)(=O)c1cc2c(cc1Cl)NC(C(Cl)Cl)NS2(=O)=O (stereo unspecified),7200 nM (active)
18,CSc1cccc(NC(=O)C2CCCN2S(=O)(=O)c2ccc3c(c2)CCC(=O)N3)c1 (stereo unspecified),inactive
19,CCCn1c(SCC(=O)N2CCc3ccccc32)nnc1-c1ccncc1,inactive
20,COc1cccc(NC(=O)C2CCCN2C(=O)OCc2ccccc2)c1 (stereo unspecified),inactive
21,CCN(CC)S(=O)(=O)c1ccc2[nH]cc(C(=O)NCCc3ccccc3)c(=O)c2c1,inactive
22,COC(=O)c1sc(NC(=O)c2ccc(OC)cc2OC)nc1C,inactive

row,Structure (SMILES),max dye-equivalent concentration
1,Clc1cccc(Cl)c1Cn1nnc(-c2cccs2)n1,inactive
2,CCOP1(=O)C=C(C(C)(C)C)OC1c1ccc(F)cc1 (stereo unspecified),inactive
3,Cc1ccc(S(=O)(=O)NCc2nc3ccccc3c(=O)n2N)cc1,inactive
4,O/N=C(\c1ccc2c(c1)OCCO2)C1CCCCC1,inactive
5,O=C(Nc1cccc(OCC(=O)N2CCOCC2)c1)C1CCCCC1,inactive
6,COc1ccc(-c2cc(C(=O)NC(C(=O)O)C(C)C)c(C)o2)cc1OC (stereo unspecified),inactive
7,c1ccc(-c2cc(-c3nnc4sc(-c5ccccn5)nn34)[nH]n2)cc1,inactive
8,Cc1cc(C)nc(-n2nc(C)cc2NC(=O)c2ccc(Br)o2)n1,inactive
9,CCCc1[nH]nc2c1C(c1ccc(OC)c(Cn3nc(C)c(Br)c3C)c1)C(C#N)=C(N)O2 (stereo unspecified),inactive
10,COC(=O)c1cnn2c(C(F)(F)F)cc(-c3ccco3)nc12,870 nM (active)
11,O=C(c1csnn1)N1CCC[C@@]2(CCN(Cc3nccs3)C2)C1,inactive
12,CC1CCc2c(sc(NC(=O)c3ccc(Cn4cc(Br)cn4)o3)c2C(N)=O)C1 (stereo unspecified),110 nM (active)
13,CCOC(=O)c1sc(NC(=O)c2cc(S(=O)(=O)N3CCOCC3)ccc2C)nc1C,inactive
14,O=C1CN(C(=O)COC(=O)C2CC(=O)N(Cc3ccco3)C2)c2ccccc2N1 (stereo unspecified),inactive
15,CSCCC1NC2(C(=O)Nc3ccc(Cl)cc32)[C@@H]2C(=O)N(C3CCCC3)C(=O)[C@H]12 (stereo partly specified),inactive
16,CCOC(=O)N1CCN(C(=O)C2CCN(S(C)(=O)=O)CC2)CC1,inactive
17,O=C(NC1CCCCC1)C1c2ccccc2C(=O)N1Cc1ccco1 (stereo unspecified),inactive
18,COC(=O)c1c(NC(=O)CSc2nncs2)sc2c1CCCCC2,inactive
19,COc1ccccc1-c1nc(NCc2cccs2)c2ccccc2n1,inactive
20,COC(=O)[C@@H](NC(=O)NCc1cccc(OC)c1)C(C)C,inactive
21,CCOc1ccc(CNC(=O)C2CCC(=O)N2C2CCCC2)cc1OC (stereo unspecified),inactive
22,COc1ccc(OCc2ccc(-c3nc4ccccc4c(=O)n3N)o2)cc1,inactive

row,Structure (SMILES),max dye-equivalent concentration
1,CC1(C)C2CCC1(C)C(OC(=O)CCn1ccnc1)C2 (stereo unspecified),inactive
2,COc1ccc(N2CCN(C(c3cc4ccc(C)cc4[nH]c3=O)c3nnnn3C3CCCC3)CC2)cc1 (stereo unspecified),inactive
3,CN1CCN(Cc2nc3c(c(=O)n(C)c(=O)n3C)n2Cc2cccc3ccccc23)CC1,inactive
4,Clc1ccc(C(c2ccc(Cl)cc2)n2cc[n+](C[C@@H](OCc3ccc(Cl)cc3Cl)c3ccc(Cl)cc3Cl)c2)cc1,inactive
5,CN(C(=O)C1CCOC1)c1nnc(-c2cccnc2)s1 (stereo unspecified),inactive
6,O=C(CN1C(=O)CCS(=O)(=O)c2ccccc21)NCc1ccc(F)cc1,inactive
7,Cc1ccc(-n2nc3cc(Cl)c(NC(=O)c4ccco4)cc3n2)cc1,52 nM (active)
8,CCOC(=O)C1=C(C)NC(C)=C(C(=O)OCC)C1c1ccccn1,330 nM (active)
9,CCOc1cc(C2C(C(=O)OC)=CN(C3CCCC3)C=C2C(=O)OC)cc(Br)c1O,230 nM (active)
10,CCN(CC)C(=O)CSc1nnc(-c2cnccn2)n1-c1ccc(C)cc1,inactive
11,C/C(N)=C(\C#N)C(=O)NCCc1ccccn1,12 nM (active)
12,O=P(O)(CP(=O)(c1ccccc1)c1ccccc1)c1ccccc1,inactive
13,CCCN1CC=C2C(C#N)=C(N)C(C#N)(C#N)C(c3cc(OC)ccc3OC)C2C1 (stereo unspecified),110 nM (active)
14,O=C(Cn1nnc2ccccc2c1=O)Nc1cc(C(F)(F)F)ccc1N1CCOCC1,inactive
15,O=C(O)[C@H](CCc1ccccn1)c1ccccc1,inactive
16,O=C(Cc1cccs1)N1CCCC(c2nc(-c3ccc(S(=O)(=O)N4CCCC4)cc3)no2)C1 (stereo unspecified),inactive
17,Cn1c(-c2ccco2)nc2cc3ccccc3cc21,1100 nM (active)
18,Cc1ccc(S(=O)(=O)N2CCC(C(=O)OCC(=O)N3CC(=O)Nc4ccccc43)CC2)cc1,inactive
19,Cn1c(COc2ccc(Cl)cc2)nc2ccccc2c1=O,inactive
20,O=C1CCC(=O)N1CCOP1(=O)COc2ccccc2OC1,inactive
21,COc1ccc(CCNS(=O)(=O)c2ccc(C(=O)NCc3ccco3)cc2)cc1OC,inactive
22,COC(=O)c1[nH]c2ccccc2c1NS(=O)(=O)c1ccc(OC)cc1OC,inactive
